NOMO-1 viab = NOMO-1 AML cell viability reduction, primary screen, STK33 inhibitor project, CellTiter-Glo luminescence; NOMO-1 AML viability, 72 h; inhibition, % (concentration not given with the values); 37,000 compounds, 7.5% hits; AID 2330, 2010; in the data active = inhibition above about 80%; inconclusive = no clear call, values can overlap the other calls
MITF inh = inhibitors of MITF, primary screen, MITF inhibitor project, cell-based, luminescence; TRPM1 promoter luciferase, 24 h; inhibition, % (test concentration not listed); 37,000 compounds, 0.28% hits; AID 2240, 2010; in the data active = inhibition above about 85%; inconclusive = no clear call, values can overlap the other calls; inactive = below about 68%;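 also: human melanocyte line stably carrying TRPM1 promoter luciferase reporter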
Hedgehog inh = Hedgehog pathway signaling inhibitors, primary screen, luminescence, Shh-LIGHT2 cells, Gli-luciferase; inhibition, % (test concentration not listed); Shh-LIGHT2 Gli-luciferase reporter, 30 h; AID 2313, 2010; 22,000 compounds, 2.1% hits;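 active = mean inhibition across valid replicates above about 65%, limit read from the data; inconclusive = mean under the limit, yet half or more replicates past it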;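 also: pathway switched on by Shh-conditioned medium diluted 1 in 25 in low serum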
* = called active by the depositor; ? = inconclusive; / = not tested or not shown. Sampled rows, rich in hits. Any-hit rate of the full collection: about 7.9%.

SMILES | NOMO-1 viab | MITF inh | Hedgehog inh
Cc1noc(C)c1S(=O)(=O)Nc1ccc2c(c1)C(=O)N([C@H](C)CO)C[C@@H](C)[C@@H](CN(C)Cc1ccc(C(=O)Nc3ccccc3N)cc1)O2 | 108* | 7 | /
COc1ccc(CN(C)C[C@H]2Oc3c(NS(C)(=O)=O)cccc3C(=O)N([C@@H](C)CO)C[C@H]2C)cc1 | -20 | 1 | 25
COc1ccc(CN(C)C[C@@H]2Oc3ccc(NS(=O)(=O)c4ccc(Cl)cc4)cc3CC(=O)N([C@H](C)CO)C[C@H]2C)cc1 | 18 | 25 | -20
CC(O)(C(=O)Nc1ccc(S(=O)(=O)c2ccccc2)cc1)C(F)(F)F (stereo not given) | 38 | -5 | -69
CCOC(=O)C1=C(C)NC(C)=C(C(=O)OC)C1c1cccc(Cl)c1Cl (stereo not given) | 27 | 11 | 23
COC(=O)c1ccccc1NC(=O)CN(c1ccc(I)cc1)S(C)(=O)=O | 16 | -13 | /
C[C@H]1CN([C@@H](C)CO)C(=O)c2cccc(N(C)C)c2O[C@H]1CN(C)Cc1ccc(C(F)(F)F)cc1 | 27 | -6 | -7
O=C(CSc1nnc(-c2ccccc2)c(-c2ccccc2)n1)C1CC1 | 0 | 44 | /
C[C@H](CO)N1C[C@H](C)[C@@H](CN(C)Cc2ccc(Cl)c(Cl)c2)Oc2ccc(NS(=O)(=O)c3ccc(F)cc3)cc2C1=O | 35 | 1 | 27
Cc1ccc(NC(=O)CN(c2ccc(F)c(Cl)c2)S(C)(=O)=O)c(C)c1 | 8 | -6 | /
COc1cc2c3cc1Oc1c(OC)c(OC)cc4c1[C@@H](Cc1ccc(OC(=O)c5ccc([N+](=O)[O-])cc5)c(c1)Oc1ccc(cc1)C[C@@H]3N(C)CC2)N(C)CC4 | 98* | -2 | -27
COc1ccc(NC(=O)Nc2cccc3c2O[C@H](CN(C)Cc2ccc(C(=O)Nc4ccccc4N)cc2)[C@H](C)CN([C@H](C)CO)C3=O)cc1 | 140* | 23 | /
O=C(CSc1ncnc2sc(-c3ccccc3)cc12)NC1CCCCC1 | 104* | 20 | /
O=C(CSc1nnc(-c2ccc(Br)cc2)o1)c1ccc([N+](=O)[O-])cc1 | 17 | 6 | /
C[C@@H]1CCCCO[C@@H](CN(C)S(=O)(=O)c2ccc(F)cc2)[C@@H](C)CN([C@H](C)CO)C(=O)c2cc(NS(=O)(=O)c3ccc(F)cc3)ccc2O1 | 68 | 46 | -16
O=C(CSc1nnc(-c2ccncc2)o1)Nc1cccc(C(F)(F)F)c1 | 6 | -25 | /
O=C(CCSc1nnc(-c2cccc([N+](=O)[O-])c2)o1)Nc1ccc(Br)cc1 | 32 | -10 | /
CCOC(=O)c1sc2ncn(CC(=O)Nc3ccc(OC)cc3)c(=O)c2c1C | 26 | 23 | /
FC(F)(F)c1ncncc1-c1nnnn1-c1ccccc1 | 0 | 0 | -19
C[C@H](CO)N1C[C@H](C)[C@H](CN(C)Cc2ccc(Cl)c(Cl)c2)Oc2ccc(NC(=O)Nc3ccc(C(F)(F)F)cc3)cc2CC1=O | 124* | -3 | -14
COc1ccc(NC(=O)Nc2cccc3c2O[C@@H](CN(C)Cc2ccc(C(=O)O)cc2)[C@@H](C)CN([C@@H](C)CO)C3=O)cc1 | 39 | -2 | -57
COc1cc(-c2cc(=O)c3c(O)c(OC)c(OC)c(O)c3o2)ccc1O | / | / | 34
COc1ccc(OC)c(NC(=O)NCc2cnn(C)c2)c1 | 7 | -22 | /
COc1ccc(NC(=O)Nc2ccc3c(c2)C(=O)N([C@H](C)CO)C[C@H](C)[C@@H](CN(C)Cc2ccc(-c4ccccc4)cc2)O3)cc1 | ? | -3 | 10
Cc1cccc(C)c1NC(=O)CN(c1ccc(Cl)c(C(F)(F)F)c1)S(C)(=O)=O | -7 | 9 | /
SMILES | NOMO-1 viab | MITF inh | Hedgehog inh
C[C@H]1CN([C@@H](C)CO)C(=O)Cc2cc(NC(=O)Cc3ccccc3)ccc2O[C@H]1CN(C)Cc1ccc(Cl)c(Cl)c1 | ? | 24 | -6
Cc1ccc(N(C(C)C(=O)NC2CCCCC2)S(C)(=O)=O)cc1C (stereo not given) | -11 | 6 | /
Cc1nc(-c2c(C(F)(F)F)oc3cc(O)ccc3c2=O)cs1 | 34 | 1 | -7
COC(=O)C(Cc1c[nH]c2ccccc12)NC(=O)C(NC(=O)C(C)NC(=O)/C=C/C(=O)O)C(C)c1c[nH]c2ccccc12 (stereo not given) | 7 | -5 | 15
COc1cc([C@@H]2c3cc4c(cc3[C@@H](O[C@@H]3O[C@@H]5CO[C@@H](C)O[C@H]5[C@H](O)[C@H]3O)[C@H]3COC(=O)[C@H]23)OCO4)cc(OC)c1O | 117* | 38 | -11
Cc1noc(C)c1S(=O)(=O)Nc1ccc2c(c1)C(=O)N([C@H](C)CO)C[C@H](C)[C@H](CN(C)C(=O)Nc1ccc(C(F)(F)F)cc1)OCCCC[C@@H](C)O2 | ? | 54 | 100*
CC(=O)N1N=C2c3ccccc3CCC2C1c1cccs1 (stereo not given) | -7 | 27 | /
